Source: PubChem (National Center for Advancing Translational Sciences (NCATS))
Rab9 prom act: Rab9 promoter activation; Huh7 Rab9 promoter-luciferase reporter, luminescence, 24 h; Potency, µM (doses to about 9.22 µM), for the others: top-dose activation, negative = inhibition, hits mostly activators; actives 2.8% (n = 320,000); AID 485297; note: % of control where 0% means no effect; nearly all actives have a fitted effect of over 60% in size
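Measured in stably transfected Huh7 cells bearing a Rab9 promoter–luciferase construct: 24 h compound treatment at 37 °C, followed by luminescence detection.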
ELG1 DNA repair: inhibitors of ELG1-dependent DNA repair in HEK293T cells; Potency, µM (top dose mostly 46.1 µM), for the others: top-dose activity change, negative = inhibition, usual class: inhibitors; HEK293T ELG1-luciferase reporter, luminescence, 16 h; DNA damage induced by 5-fluorouridine; actives 2.3% (n = 330,000); note: % is set by controls: 0 for no effect and ±100 for the full control effect; nearly all actives have a fitted effect of over 55% in size
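Reporter activity after DNA damage by 5-fluorouridine is monitored. Compound-treated cells incubate 16 hr at 37 °C, then ONE-Glo is added for 30 min before luminescence reading.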
FLuc modulator: counter-screen for miR-21 project: firefly luciferase inhibitors or activators; P08659; purified FLuc, Km substrates, luminescence inhibition; Potency, µM (highest dose often 57.5 µM), for the others: top-dose activity change, negative = inhibition, usual class: inhibitors; actives 6.9% (n = 360,000);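 note: plate controls were vehicle for no effect and reference inhibitor for full effect; nearly all actives have a fitted effect of over 55% in size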
Target sequence (P08659 whole entry, looked up): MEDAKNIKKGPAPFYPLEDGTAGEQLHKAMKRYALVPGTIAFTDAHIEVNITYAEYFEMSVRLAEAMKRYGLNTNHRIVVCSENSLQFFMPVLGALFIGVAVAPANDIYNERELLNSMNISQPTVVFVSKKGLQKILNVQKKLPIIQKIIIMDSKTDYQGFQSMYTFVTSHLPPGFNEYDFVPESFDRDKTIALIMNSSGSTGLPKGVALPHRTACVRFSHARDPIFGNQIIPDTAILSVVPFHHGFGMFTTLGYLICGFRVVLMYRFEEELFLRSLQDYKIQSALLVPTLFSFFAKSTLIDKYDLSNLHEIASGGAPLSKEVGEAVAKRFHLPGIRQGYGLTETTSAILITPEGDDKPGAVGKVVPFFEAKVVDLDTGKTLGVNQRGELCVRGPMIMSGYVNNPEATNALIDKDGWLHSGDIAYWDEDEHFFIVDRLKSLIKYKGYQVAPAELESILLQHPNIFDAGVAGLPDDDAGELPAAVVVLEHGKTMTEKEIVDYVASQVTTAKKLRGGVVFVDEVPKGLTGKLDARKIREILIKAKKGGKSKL
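Biochemical qHTS of compounds, final roughly 60 µM downward over six points, against 10 nM purified firefly luciferase using Km concentrations of substrates (10 uM D-luciferin, 10 uM ATP) in Tris acetate pH 7.5 buffer; luminescence output.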
ELG1 genotoxic: induces genotoxicity in HEK293T cells with luciferase-tagged ELG1; HEK293T ELG1-luciferase reporter, luminescence, 16 h; Potency, µM (titrated, usually from 46 µM), inactives show at the highest dose activity change, positive = activation, actives largely listed as activators; actives 1.3% (n = 330,000); AID 504466; note: % of control where 0% means no effect; nearly all actives have a fitted effect of over 60% in size
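After overnight (16 hr) compound treatment at 37 °C, ELG1-luciferase HEK293T cells were lysed with ONE-Glo; luminescence quantified 30 min later at room temperature.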
NPC1 prom act: NPC1 promoter activation | actives 2.4% (n = 320,000) | Potency, µM (titrated, usually from 9.22 µM), without a hit: at the highest dose activation, usual class: activators | Huh7 NPC1 promoter luciferase reporter, 24 h; note: % of control where 0% means no effect; nearly all actives have a fitted effect of over 60% in size
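Stably transfected Huh7 (NPC1 promoter→luciferase), 1500 cells/well in Opti-MEM + 10% FBS, 2 h settle, then compound 24 h at 37 °C. Luminescence after 10 min with Amplite reagent.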
SMN2 splice enh: enhancers of SMN2 splice variant expression | actives 2.8% (n = 210,000) | HEK293 SMN2-luciferase splicing reporter, luminescence, 30-36 h | AID 1458 | Potency, µM (titrated, usually from 46.1 µM), for inactives: at the top dose activity change, positive = activation, usual class: activators; note: % of control where 0% means no effect; nearly all actives have a fitted effect of over 55% in size
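HEK293 cells carry an SMN2 minigene-luciferase reporter in which exon 7 inclusion puts luciferase in frame. Cells were seeded at 2000 cells/well, attached for 10-12 hours, then exposed to compounds for 30-36 hours at 37C before ONE-Glo luminescence.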
An asterisk follows results filed as active; ? = inconclusive; · = not tested or not shown; [ ] = remark or other dose. An excerpt weighted towards active compounds, which were near 9.4% of everything screened. Calls come from the whole dose curve; as a rule, active = well fitted curve in the direction sought with a large enough effect; inconclusive = small, poorly fitted or top-dose-only effect, or another doubt; inactive = no such curve, though single readings can be large; an effect the other way counts as inactive or inconclusive. Potency is the fitted concentration of half-maximal effect.

SMILES	Rab9 prom act	ELG1 DNA repair	FLuc modulator	ELG1 genotoxic	NPC1 prom act	SMN2 splice enh
O=C(CSc1nnc(SCc2ccccc2)s1)N/N=C/C=C/c1ccccc1[N+](=O)[O-]	-3%	4%	24µM*	0%	-6%	7%
COc1ccc(CCNC(=O)C(=O)NCC2CCCN2S(=O)(=O)c2ccc(OC)cc2)cc1 (centres undefined)	-3%	21µM*	4%	-28%	-2%	·
Fc1ccc(N=c2ssnc2Cl)c(F)c1	4%	?	19µM*	-6%	-1%	-7%
COc1cccc(-c2noc(C3CCCN(C(=O)c4ccccc4OC)C3)n2)c1 (centres undefined)	30%	?	21µM*	10%	?	·
CC1CCN(C2=NC(=O)/C(=C/c3ccccc3F)S2)CC1	15%	?	3.4µM*	9.2µM*	?	·
COc1ccc(CCN2CC(C(=O)NCc3cccc4[nH]ccc34)CCC2=O)cc1 (centres undefined)	11%	-15%	-1%	-7%	-4%	·
Cc1cccc(-c2nc(CSc3nncn4c3cc3oc(C)cc34)c(C)o2)c1	·	·	0%	·	·	·
CC(=O)Oc1ccc2occ(-c3ccccc3)c2c1	-2%	12%	19µM*	-4%	?	·
Cc1cc(N2CCOCC2)nc2ccc(NC(=S)N3CCN(c4ccccc4)CC3)cc12	2%	13%	4%	5%	-5%	-45%
O=C(O)c1ccc(CSc2nnc(SCc3ccccc3)s2)cc1	1%	20%	?	-1%	-4%	-16%
CCOC(=O)N1CCN(C(=O)CCCOc2ccccc2)CC1	1.8µM*	?	-11%[2.3 µM]	?	2.8µM*	13µM*
CCCCCCOc1ccc(-c2nc3ccc(Br)cc3c(=O)o2)cc1	·	·	-11%	·	·	-7%
CN(C)c1ccc(C2CC(c3c(O)n(C4CCCCC4)c(=O)[nH]c3=O)=Nc3ccccc3S2)cc1 (centres undefined)	·	·	-13%	·	·	·
COc1cc(Cl)ccc1OCc1cc(C(=O)N2CCCCCC2)no1	0%	19%	?	14%	11%	·
Cc1ccc(S(=O)(=O)/N=C(\CCl)N2CCOCC2)cc1	-17%	15µM*	-2%	-3%	-10%	-21%
COc1ccc(-c2nc(SCC(=O)c3ccc(Br)cc3)n[nH]2)cc1	·	·	1%	·	·	-13%
Cc1ccc(-c2nc(C#N)c(N3CCC(C)CC3)o2)cc1	0.1µM*	16%	?	3%	?	·
COCCOc1ccc(C(F)(F)F)cc1NC(=O)c1ccc(C(F)(F)F)cc1	10%	?	2%	1%	0%	·
CCOc1cc(C2NN=C(c3ccccc3)S2)ccc1OCc1ccccc1Cl (centres undefined)	?	?	7.6µM*	?	?	158%
Cc1ccc(-c2cn(-c3ccc(SC(F)F)cc3)c3[n+]2CCC3)cc1	-30%	?	-1%	-16%	-9%	·
CC1=NN2C(=N)/C(=C\c3cc(C)n(-c4ccccc4)c3C)C(=O)N=C2S1	5%	5%	4.8µM*	7%	11%	-34%
COc1ccc(OCC(=O)N(Cc2cccc(OC)c2)C2CCS(=O)(=O)C2)cc1 (centres undefined)	·	·	2%	·	·	5%
Cc1cc(C(=O)COc2ccc3ccc(=O)oc3c2)c(C)n1Cc1cccs1	12%	?	?	-2%	5%	-28%
COc1ccc(NC(=O)c2cc3ccccc3cc2OC)cc1	29%	?	3.4µM*	?	?	·
COc1cccc(C2C(=O)N(C3CCCCC3)CC(=O)N2Cc2ccc(Cl)cc2)c1 (centres undefined)	·	·	6%	·	·	·
SMILES	Rab9 prom act	ELG1 DNA repair	FLuc modulator	ELG1 genotoxic	NPC1 prom act	SMN2 splice enh
Cc1ccc(-n2nc(C(=O)N3CCN(c4cc(Cl)ccc4C)CC3)c3c4ccccc4n(C)c3c2=O)cc1	·	·	1%	·	·	-5%
O=C(NCCO)c1cc2ccccc2cc1O	1%	-3%	-14%	-3%	2%	6%
Cc1cc(N2CCCC2=O)cc(C)c1S(=O)(=O)NCCOc1ccc(C(C)(C)C)cc1	1%	21µM*	4%	-7%	-3%	-93%
C(=N\Nc1nc2ccccc2[nH]1)/c1ccc2c(c1)OCO2	2µM*	?	7.6µM*	?	1.6µM*	13µM*
Cc1ccc(NC(=O)C2=C(O)CCn3c2nc2ccccc23)cc1	8%	-10%	12µM*	1%	17%	-16%
CCOc1cc(/C=C2\SC(=S)N(C(C(=O)O)c3ccccc3)C2=O)ccc1O (centres undefined)	-3%	-4%	?	-2%	-3%	·
Cc1ccc(NC(=O)Cn2nnc(-c3nc(-c4ccncc4)no3)c2N)cc1	·	·	-4%	·	·	·
Cc1ccc2nc(CSc3nc(C)cc(C)c3C#N)[nH]c2c1	?	?	3.4µM*	?	12%	4.5µM*
CCOc1ccccc1NC(=O)N(C)CCc1c(C)nn(CC)c1C	·	·	-10%	·	·	·
O=C(N/N=C/c1cccnc1)c1ccccc1OCc1ccc(Cl)cc1	-38%	23µM*	?	-11%	0%	-12%
O=[N+]([O-])c1cccnc1Oc1ccc(OCc2ccccc2)cc1	?	?	17µM*	?	?	·
Cc1ccc(C)c(-c2ccc(=O)n(C(C)C(=O)Nc3ccccc3C(F)(F)F)n2)c1 (centres undefined)	·	·	-10%	·	·	-4%
O=C(O)COn1c(-c2ccccc2)nc2ccc(Cl)cc21	26%	?	4.8µM*	?	10%	?
O=C(NCCc1ccc(Cl)cc1)c1ccc(CS(=O)(=O)Cc2ccccc2F)o1	·	·	-17%	·	·	·
CN(C(=O)Cn1nc(Cc2cccnc2)c2ccccc2c1=O)c1cccc(C(F)(F)F)c1	·	·	-1%	·	·	-14%
COc1ccc(/C=C/C(=O)Nc2ccc3nc4c(c(Nc5ccc(OC)c(OC)c5)c3c2)CCCC4)cc1	·	·	-6%	·	·	-81%
CCOC(=O)c1cccc(NC(=O)c2oc3c(c2C)-c2nn(CC)cc2CC3)c1	·	·	-6%	·	·	·
O=C1OC(Cc2ccccn2)C(O)=C1C1=NCCCN1 (centres undefined)	23%	?	-17%	15%	17%	?
O=C(O)c1ccc(COc2ccc(Cl)cc2)o1	23%	?	27µM*	?	30%	11µM*
O=C(N[C@@H](Cc1c[nH]c2ccccc12)C(=O)NC1CC1)c1ccccc1Cl	?	?	?	?	?	11µM*
CCOc1ccc(C2c3c(oc4ccc(C)cc4c3=O)C(=O)N2CCCN2CCOCC2)cc1 (centres undefined)	·	·	3%	·	·	·
CCOC(=O)N1CCC(N2CCCC(C(=O)c3cc(C)c(OC)c(C)c3)C2)CC1 (centres undefined)	-6%	?	-1%	-2%	-2%	·
COc1ccccc1Nc1nc(C)cc(=O)[nH]1	11%	21%	5%[2.3 µM]	3%	-3%	29%
C=CC[C@@H](CC(=O)N(CCO)Cc1ccccc1)C(=O)N[C@@H](C)COC(=O)[C@@H](CC=C)CC(=O)OC(C)(C)C	·	-3%	·	0%	·	·
